Growth data for 9 compounds are collected here from PubChem BioAssay (NCI).

Holding throughout (test): NCI-60 one-dose screen, 48 h (100 = growth as untreated, 0 = no growth, -100 = all killed)
Common to all, as to details: 10 µM unless noted

Experiment [1] concerns SR leukemia.
The subject of experiment [2] is RPMI-8226 leukemia.
For experiment [3], the system named is OVCAR-8 ovarian.
Experiment [4] concerns OVCAR-5 ovarian.
The test system of experiment [5] is OVCAR-4 ovarian.
The subject of experiment [6] is SK-OV-3 ovarian.
The test system of experiment [7] is IGROV1 ovarian.
Experiment [8] has as its system OVCAR-3 ovarian.
Experiment [9] relates to HS 578T breast.
The subject of experiment [10] is NCI/ADR-RES ovarian.
Experiment [11] has as its system T-47D breast.
In experiment [12] the test system is BT-549 breast.
Experiment [13] concerns MDA-MB-435 melanoma.
Experiment [14] deals with SW-620 colon.
The test system of experiment [15] is MCF7 breast.
Experiment [16] concerns HCT-116 colon.
Experiment [17] relates to KM12 colon.
Experiment [18] concerns HCC-2998 colon.

This is part of a sample that, as a whole, favours compounds with a hit. Of some 83,000 tested, about 20% had one in any assay.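 Compound tested at a single concentration for 48 hours in 96-well plates; a percent growth value below 10 was scored as active.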 Unmarked numbers belong to inactive results. Calls of active or inactive are those of the source.

Turning to `COc1cc(O)c2c(=O)c3c(CC=C(C)C)cc(OC)c(O)c3oc2c1`, the growth is 24.7% in [1]; 29.8% in [2]; 26.4% in [3]; 51.2% in experiment [4]; 52.5% in [5]; 17% in [6]. The growth in experiment [7] is 41.7%; in [8], 1.93% (active); in experiment [9] it was 36.1%; in experiment [10] it was 16.1%; in experiment [11], 45.9%; in experiment [12], 33.2%. Further, the growth in experiment [13] is -3.84% (active); in [14] it was 26.3%; in experiment [15], 23%; in experiment [16] it was 11.8%; in experiment [17] it was 23.2%.
With `COc1ccc(-c2cc(C(=O)N3N=C(c4ccc(N)cc4)CC3c3ccc(Cl)cc3)c3cc(OC)ccc3n2)cc1` (stereo not drawn), the growth in [1] was 20.9%; in experiment [2], 20.9%; in experiment [3], 56.4%; in experiment [4] it was 76.1%; in [5], 53.9%; in [6], 89.7%. Moreover, the growth is 39.6% in [7]; 42.7% in [8]; 87.3% in [9]; 14.8% in [10]; 66.7% in experiment [11]; 29.8% in [12]. Further, the growth in experiment [13] is 9.88% (active); in [14] it was 35.5%; in [15] it was 38.6%; in experiment [16] it was 1.85% (active); in experiment [17], 52.3%.
For `Cc1ccc(Cc2cnc(NC(=O)/C=C/c3ccc(C)o3)s2)cc1`, the growth in experiment [1] is 16.2%; in experiment [2] it was 26.8%; in experiment [3] it was 62%; in experiment [4], 60.3%; in experiment [5] it was 73.4%; in experiment [6], 42.9%. The growth is 42.2% in experiment [7]; -8.25% (active) in experiment [8]; 30.7% in experiment [9]; 33.9% in experiment [10]; 35.5% in [11]; 72.3% in experiment [12]. Further, the growth in experiment [13] was -52.5% (active); in [14], 22.7%; in experiment [15], 12.3%; in experiment [16] it was 27.7%; in [18], 65.2%; in [17], 16.5%.
Regarding `CCSc1ccnc(N)n1`, the growth is 153% in [1]; 114% in experiment [2]; 108% in experiment [3]; 104% in experiment [4]; 111% in experiment [5]; 110% in experiment [6]. The growth is 96.7% in experiment [7]; 97.3% in experiment [8]; 117% in experiment [9]; 109% in experiment [10]; 104% in experiment [11]; 117% in experiment [12]. The growth in [13] was 112%; in experiment [14], 106%; in experiment [15] it was 104%; in [16] it was 106%; in experiment [18], 116%; in experiment [17], 108%.
On to `c1ccc(-c2c(-c3ccccc3)[n+](Cc3ccc4ccccc4c3)cn2Cc2ccc3ccccc3c2)cc1`, for which the growth in experiment [1] is -74.5% (active); in [2] it was -54.9% (active); in experiment [3], -87.4% (active); in experiment [4], -29.1% (active); in experiment [5] it was -81.5% (active); in [6] it was -97.9% (active). In addition, the growth in experiment [7] is -73.8% (active); in experiment [8], -91.1% (active); in [9], -27.8% (active); in experiment [10] it was 70.5%; in experiment [11], -74.3% (active); in experiment [12], -82% (active). The growth in [13] was -91.3% (active); in experiment [14] it was -79.8% (active); in experiment [15], -83.8% (active); in experiment [16], -87.5% (active); in experiment [17] it was -80.2% (active).
Take `CCN(CC)CCN1C(=O)c2c(c3c4ccccc4[nH]c3c3ccc4ccccc4c23)C1=O`: the growth in experiment [1] was -22.5% (active); in experiment [2], -33.1% (active); in experiment [3], -29.1% (active); in experiment [4], -85.8% (active); in experiment [5], -79.5% (active); in experiment [6] it was 83.1%. For the same compound, the growth was 76.1% in experiment [7]; 109% in [8]; 87.4% in experiment [9]; -40.9% (active) in [10]; 48.7% in experiment [11]; 84.5% in experiment [12]. The growth was -84.8% (active) in [13]; 4.79% (active) in [14]; -50.8% (active) in experiment [15]; 29.2% in experiment [16]; -15.8% (active) in experiment [17].
For the compound `Cc1nn(-c2ccc([N+](=O)[O-])cc2)c2ncnc(N/N=C/c3ccccc3O)c12`, the growth in [1] was 4.55% (active); in experiment [2], 1.23% (active); in experiment [3] it was 14.5%; in [4] it was 55.8%; in [5], 16.5%; in experiment [6] it was 3.11% (active). Moreover, the growth in experiment [7] is 9.22% (active); in experiment [8], 27.3%; in experiment [9], 44%; in experiment [10], 6.28% (active); in experiment [11], 11.6%; in experiment [12], 30.6%. The growth was 26.5% in experiment [13]; 25.1% in [14]; 11.9% in [15]; 18.1% in experiment [16]; 40.4% in experiment [18]; 22.3% in [17].
As for `COc1cc(/C=N/NC(=O)c2ccc(-n3cc(-c4ccccc4)nn3)cc2)cc(OC)c1OC`, the growth in experiment [1] was 55.4%; in experiment [2], 24%; in [3] it was 49%; in [4] it was 105%; in [5], 45.8%; in [6], 73.7%. Further, the growth in experiment [7] is 57%; in experiment [8], 93%; in experiment [9], 53.1%; in experiment [10], 80.8%; in experiment [11] it was 59.8%; in experiment [12], 53.8%. Moreover, the growth in [13] was 33.1%; in experiment [14] it was 64.8%; in [15] it was 14.1%; in [16], 89.5%; in [18], 84.3%; in experiment [17], 53.1%.
Take `COC(=O)c1c(C)nc(C)c2c1C(=O)C=C(NCc1ccccc1)C2=O`: the growth in [1] was 54.1%; in experiment [2], 88.4%; in [3] it was 97.8%; in [4], 81.7%; in experiment [5], 64.6%; in experiment [6], 91.4%. Further, the growth in experiment [7] is 66.7%; in [8], 44.1%; in experiment [9] it was 116%; in [10], 81.7%; in experiment [11] it was 82.2%; in experiment [12], 90%. Further, the growth is 103% in experiment [13]; 106% in experiment [14]; 76% in experiment [15]; 76% in experiment [16]; 96.2% in experiment [18]; 83% in experiment [17].
